# Bioassay records: PubChem BioAssay, several laboratories
# TIM10 inh: inhibits growth of TIM10 yeast strain; inhibition, % at 10 µM; S. cerevisiae TIM10 strain growth, BacTiter-Glo luminescence, 24 h; AID 463195; 330,000 tested, 1.4% active;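 active = inhibition of 40% or more at the single tested concentration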;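 also: wild-type TIM10 isogenic control strain grown at permissive 25 °C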
# V-ATPase pHluor: yeast V-ATPase proton transport regulation by pHLuorin. S. cerevisiae, pHLuorin cytosolic pH fluorescence. response, % at 10 µM. 350,000 tested, 0.37% active. AID 504577; in the data active = response mostly above about 7.3%, no sharp cut-off; inactive = mostly below about 5.4%; also: actives read high
# tim10-1 inh: inhibits growth of tim10-1 mutant yeast. S. cerevisiae tim10-1 ts strain growth, BacTiter-Glo, 24 h. inhibition, % at 20 µM. 330,000 tested, 2.2% active;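 active = inhibition of at least 40%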;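 also: mutant grown at 25 °C; 0% = DMSO wells with yeast and 100% = wells holding no yeast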
# NALP1 inh: inhibitors of NALP1 inflammasome in yeast. S. cerevisiae NALP1/ASC/caspase-1 growth, X-gal OD620, 72 h. 280,000 tested, 0.61% active. inhibition, % at 10 µM; in the data active = inhibition mostly above about 24%, no sharp cut-off; inactive = mostly below about 32%
# NLRP3 yeast inh: blocks the NALP3 inflammasome reconstituted in yeast. Yeast reconstituted NLRP3/ASC/caspase-1, beta-gal luminescence, 24 h. inhibition, % at 10 µM. 330,000 tested, 0.39% active. AID 2825;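 active = inhibition of 50% or more; inactive = inhibition below 50%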;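 also: plate controls were induced DMSO wells for no effect and uninduced yeast grown without galactose for full effect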
# tim23-1 inh: tim23-1 yeast growth inhibition | 330,000 tested, 1.3% active | S. cerevisiae tim23-1 growth, BacTiter-Glo luminescence, 24 h | inhibition, % at 20 µM | AID 463212;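 active = growth inhibition of the mutant yeast at or above 50%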;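 also: temperature-sensitive mutant grown at 25 °C; plate controls were DMSO-treated mutant yeast for no effect and medium wells lacking yeast for full effect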
# tim10-1 conf: tim10-1 yeast growth inhibition, confirmed. inhibition, % at 20 µM. shares compounds with tim10-1 inh. 7,400 tested, 56% active. AID 463213. S. cerevisiae tim10-1 ts strain growth, BacTiter-Glo, 24 h;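 active = inhibition of yeast growth at or above a set limit in either of two repeat tests at 20 µM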;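 also: tim10-1 mutant grown at permissive 25 °C to find synthetic lethal compounds; 0% = DMSO yeast wells and 100% = medium wells without yeast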
# TIM10 conf: TIM10 yeast growth inhibition, confirmed. S. cerevisiae tim10 strain growth, BacTiter-Glo luminescence, 24 h. AID 463215. inhibition, % at 10 µM. shares compounds with TIM10 inh. 4,600 tested, 63% active;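 active = inhibition of yeast growth at or above a set limit in either of two replicates at 10 µM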;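 also: this counterscreen used the strain with wild-type TIM10; 0% = yeast with DMSO and 100% = medium wells lacking yeast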
# tim23-1 conf: confirmation of tim23-1 mutant yeast growth inhibitors. 4,400 tested, 83% active. shares compounds with tim23-1 inh. AID 463218. inhibition, % at 20 µM. S. cerevisiae tim23-1 growth, BacTiter-Glo luminescence, 24 h;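 active = inhibition above about 39% in either of two replicate wells at 20 µM, limit read from the data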;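 also: temperature-sensitive tim23-1 mutant grown at 25 °C; 0% = DMSO wells with yeast and 100% = medium wells without yeast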
# Numbers without * were called inactive; x = no result given. A selection: hits, their analogues and other compounds. The true share with any hit is near 4.2%.
SMILES,TIM10 inh,V-ATPase pHluor,tim10-1 inh,NALP1 inh,NLRP3 yeast inh,tim23-1 inh,tim10-1 conf,TIM10 conf,tim23-1 conf
CN(C)C(=O)c1ccc(NC(=O)COC(=O)C2CCN(S(=O)(=O)c3ccc4c(c3)OCCO4)CC2)cc1,7.3,1.5,-4.0,x,24.7,-16.1,x,x,x
COc1ccc(-c2cc3nc(C)n(N)c(=O)c3s2)cc1,58.2*,-0.1,64.8*,x,38.8,69.3*,66.2*,47.9*,68.2*
Cc1ccc(C(C[N+](=O)[O-])c2c(C)[nH]n(-c3ccccc3)c2=O)cc1 (centres undefined),29.1,1.3,41.9*,105.0*,36.7,74.6*,25.4,x,60.9*
Cc1cccc(NC(=O)c2cc(S(=O)(=O)N(C)c3ccc(F)cc3)ccc2Cl)n1,-21.2,-0.1,3.8,x,11.4,4.3,x,x,x
O=[N+]([O-])/C=C/c1cn(Cc2ccc(Cl)cc2)c2ccccc12,64.0*,4.3,65.4*,27.9,14.8,72.7*,57.6*,30.4*,75.3*
COc1ccc(C(=S)N2CCNCC2)cc1,10.8,0.2,-4.4,16.4,15.5,2.6,x,x,x
CCCCNc1nc(N)nc(-c2cc(Cl)ccc2O)n1,-69.0,-5.1,26.8,5.8,8.9,21.4,x,x,x
COC(=O)[C@@H](Cc1c[nH]c2ccccc12)NC(=O)CCC(=O)c1ccc(F)cc1,-5.2,-2.8,14.4,11.5,19.4,13.3,x,x,x
Cc1[nH]n(-c2ccccc2)c(=O)c1C(C[N+](=O)[O-])c1ccc(Cl)cc1 (centres undefined),49.2*,2.3,58.2*,107.8*,17.4,85.9*,47.6*,28.2,83.7*
O=C1CSC(=Nc2cccc(Cl)c2Cl)N1,9.4,0.8,37.0,24.6,42.2,30.4,x,x,x
Cc1cc(O)c(C(=O)/C=C/c2ccc(Cl)cc2)c(=O)o1,32.8,3.1,47.2*,12.9,13.6,53.3*,39.6*,x,51.6*
O=C1C(N2CCOCC2)=C(n2nnc3ccccc32)C(=O)c2ccccc21,78.1*,-2.6,63.8*,10.0,-36.4,82.8*,60.0*,68.7*,88.8*
O=S(=O)(c1cccc(-c2csc(-c3cccnc3)n2)c1)N1CCCCC1,13.2,1.9,25.9,1.7,24.4,29.3,x,x,x
C#CCOCCOCCOCCNc1nc(N2CCN(C(=O)CCCCCCCCCCNC(=O)[C@H](CCCCN)n3cc(CCCC(=O)O)nn3)CC2)nc(N2CCN(C(=O)CCCCCCCCCCNC(=O)[C@H](CCCN=C(N)N)n3cc(C[C@@H](C)CC)nn3)CC2)n1,10.9,-2.5,43.7*,x,14.0,51.7*,38.0*,x,52.6*
CC1CCc2c(sc3ncnc(SCC(=O)c4ccccc4)c23)C1 (centres undefined),0.4,0.2,6.2,6.7,9.4,6.7,x,x,x
Cc1nc2ccccc2c2c(N)c3ccccc3n12,76.6*,-0.6,41.4*,9.5,20.7,53.0*,47.4*,28.9,55.0*
CCOc1ccccc1N1CCN(C(=O)Nc2ccc(Cl)c(Cl)c2)CC1,37.2,x,48.4*,21.3,16.8,58.1*,37.2*,x,50.5*
Cc1cc(=O)oc2c(C(=O)/C=C\c3cccs3)c(O)ccc12,55.7*,-0.3,53.8*,24.3,14.3,73.2*,79.5*,64.1*,66.3*
CC1CCCCC1NC(=S)Nc1ccc(SC(F)F)cc1 (centres undefined),70.2*,-0.4,65.8*,18.1,43.2,53.0*,64.8*,64.2*,38.9
COc1ccc(/C(N)=N/OC(=O)c2cccc([N+](=O)[O-])c2C)cc1OC,19.0,4.4,34.5,7.0,8.5,22.6,x,x,x
O=c1c2c3c(sc2ncn1/N=C/c1ccncc1)CCCC3,42.8*,-1.3,61.5*,-6.1,22.7,65.6*,62.3*,50.2*,27.0
CCOC(=O)C1CCN(C(=O)CSc2nc3ncccc3[nH]2)CC1,-0.7,-0.4,-3.9,4.8,6.9,2.3,x,x,x
c1ccc(-c2cccc(-c3ccccn3)n2)nc1,37.8,-2.1,60.1*,51.2*,47.2,57.5*,43.0*,x,57.3*
CSc1cccc(NC(=O)c2ccc(NC3=NC4CS(=O)(=O)CC4S3)cc2)c1 (centres undefined),-8.1,-1.2,-11.6,-9.0,9.6,-4.5,x,x,x
Cc1c(O)c(CN2CCCC2)cc2c1oc(=O)c1ccccc12,20.9,4.7,27.6,-5.9,1.4,19.8,x,x,x
SMILES,TIM10 inh,V-ATPase pHluor,tim10-1 inh,NALP1 inh,NLRP3 yeast inh,tim23-1 inh,tim10-1 conf,TIM10 conf,tim23-1 conf
S=C(NCC1CCCO1)NC1CCCCC1 (centres undefined),3.5,3.4,-2.4,-8.3,10.4,-11.3,x,x,x
Cc1cc2n(n1)SC(Nc1cc(Cl)ccc1Cl)N2 (centres undefined),47.9*,-1.2,46.8*,5.2,39.6,54.7*,34.5*,45.4*,37.0*
O=C(CSc1ccccc1C(=O)O)NCC1CCCCC1,-11.9,-3.6,0.0,0.0,-3.5,3.5,x,x,x
Cc1ccc(-c2ccc(/C=C/C(=O)c3ccccc3)o2)cc1,66.8*,4.2,62.2*,x,-1.5,62.0*,69.2*,67.0*,77.6*
COc1ccc(N2CC(C(=O)N(C)CC(=O)Nc3ccc(Cl)c(C(F)(F)F)c3)CC2=O)c(OC)c1 (centres undefined),1.8,-1.3,1.2,x,2.0,-1.9,x,x,x
O=C(COc1ccccc1)NCCSCc1ccccc1Cl,-7.6,-1.5,-10.7,5.4,23.9,32.5,x,x,x
O=C(OCc1nnc(-c2ccccc2)o1)c1ccc([N+](=O)[O-])s1,79.2*,9.5,57.3*,x,20.3,55.5*,68.4*,86.0*,72.8*
COCCNC(=O)c1oc2ccc3c(c2c1C)C(O)CC(C)(C)O3 (centres undefined),9.5,-0.4,6.1,26.0,9.3,-0.6,x,x,x
Cc1cc(C)nc(/N=C(\N)Nc2ccccc2-c2ccccc2)n1,2.1,-0.7,25.4,15.2,-3.0,0.6,x,x,x
Oc1cc2c(cc1C(c1ccc(Cl)c(Cl)c1)N1CCCC1)OCO2 (centres undefined),33.0,2.3,49.8*,17.4,27.3,63.3*,38.6*,x,45.0*
Cc1ccc(C(=O)O/N=C(\N)Cc2cccs2)cc1[N+](=O)[O-],82.7*,1.9,43.2*,13.1,8.5,88.2*,66.7*,85.1*,83.1*
CC1=CC(C)(C)N(C(=O)CN2C(=O)c3ccccc3C2=O)c2ccccc21,40.4*,1.8,42.7*,42.8,3.4,60.2*,28.5,18.2,51.0*
Cc1cccc(/C(N)=N/OC(=O)c2ccc(Br)o2)c1,69.5*,0.0,43.2*,19.2,4.0,66.6*,47.4*,62.6*,56.8*
C=CCOC(=O)C(C#N)c1nc2ccccc2nc1N1CCN(Cc2ccccc2)CC1 (centres undefined),36.1,-5.6,46.5*,17.6,7.4,50.3*,36.4*,x,43.5*
